This note sets out measurements from paper PMC7862700, “An all-to-all approach to the identification of sequence-specific readers for epigenetic DNA modifications on cytosine”.

Assay in all cases: DAPPL (digital affinity profiling via proximity ligation, sequencing); 10 mM Tris-HCl pH 7.5, 50 mM NaCl, 1 mM DTT, 4% glycerol, room temperature, 30 min; GST-TFs on glutathione beads, 16-mer random dsDNA library, 0.1% formaldehyde crosslink after washing; high values mean tight binding
Test [1] deals with T1, FEV (Homo sapiens, UniProt Q99581 1-238).
T1 sequence: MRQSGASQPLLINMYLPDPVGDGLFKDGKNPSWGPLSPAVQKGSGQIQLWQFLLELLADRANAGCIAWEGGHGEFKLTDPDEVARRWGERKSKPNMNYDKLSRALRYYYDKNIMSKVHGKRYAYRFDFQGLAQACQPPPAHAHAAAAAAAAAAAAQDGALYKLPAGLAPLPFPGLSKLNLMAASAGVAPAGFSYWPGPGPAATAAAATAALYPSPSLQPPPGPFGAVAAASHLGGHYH
As to conditions: protein: recombinant; tags: N-terminal GST; dsDNA, one strand shown. In a few lines: (§1)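 Binding signal is each hexamer's read frequency for a factor divided by its frequency in the tag-only sample. The factors were GST-fused human transcription factors from yeast, captured on glutathione beads, DNA-barcoded and pooled with that sample. Pools were incubated with 200 nmole of a random double-stranded 16-mer DNA library in Tris/NaCl/DTT/glycerol buffer at room temperature for 30 min, then washed, crosslinked with 0.1% formaldehyde, proximity-ligated with BsaI/T4 ligase (1 h, 37 °C), PCR-amplified and sequenced on an Illumina NextSeq500.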

In test [2] the target is ETV5 (Homo sapiens, UniProt P41161 1-510). As to conditions: protein: recombinant; tags: N-terminal GST; dsDNA, one strand shown. In a few lines:
as §1

The target in test [3] is HSF1 (Homo sapiens, UniProt Q00613 1-529). As to conditions: protein: recombinant; tags: N-terminal GST; chain copies: 3; dsDNA, one strand shown. In a few lines: as §1
Chain of HSF1 (Q00613 whole entry): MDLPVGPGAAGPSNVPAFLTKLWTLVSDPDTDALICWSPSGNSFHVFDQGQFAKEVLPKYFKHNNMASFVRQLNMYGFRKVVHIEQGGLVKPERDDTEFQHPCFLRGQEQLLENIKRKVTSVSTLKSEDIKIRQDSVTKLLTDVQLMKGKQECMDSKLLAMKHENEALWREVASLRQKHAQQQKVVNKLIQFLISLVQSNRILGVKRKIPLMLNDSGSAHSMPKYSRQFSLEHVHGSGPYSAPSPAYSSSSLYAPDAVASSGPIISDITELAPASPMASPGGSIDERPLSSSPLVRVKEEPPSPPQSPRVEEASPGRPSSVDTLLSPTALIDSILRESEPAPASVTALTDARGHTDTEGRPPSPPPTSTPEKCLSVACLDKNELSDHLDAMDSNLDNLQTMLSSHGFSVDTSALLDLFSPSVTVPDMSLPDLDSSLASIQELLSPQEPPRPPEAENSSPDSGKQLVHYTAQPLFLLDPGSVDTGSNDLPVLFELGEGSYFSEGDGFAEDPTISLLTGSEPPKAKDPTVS
Test [4] has as its target T2, SPIC (Homo sapiens, UniProt Q8N5J4 1-248).
T2 sequence: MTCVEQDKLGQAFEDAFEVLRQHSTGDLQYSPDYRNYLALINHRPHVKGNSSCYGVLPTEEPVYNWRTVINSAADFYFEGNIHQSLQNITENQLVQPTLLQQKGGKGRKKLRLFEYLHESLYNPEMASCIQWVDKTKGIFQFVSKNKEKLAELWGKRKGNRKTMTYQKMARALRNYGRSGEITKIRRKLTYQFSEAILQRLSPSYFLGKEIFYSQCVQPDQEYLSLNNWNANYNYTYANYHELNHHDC
As to conditions: protein: recombinant; tags: N-terminal GST; dsDNA, one strand shown. In a few lines:
as §1

The target of test [5] is ELF4 (Homo sapiens, UniProt Q99607 1-663). As to conditions: protein: recombinant; tags: N-terminal GST; dsDNA, one strand shown. In a few lines: as §1
Chain of ELF4 (Q99607 whole entry): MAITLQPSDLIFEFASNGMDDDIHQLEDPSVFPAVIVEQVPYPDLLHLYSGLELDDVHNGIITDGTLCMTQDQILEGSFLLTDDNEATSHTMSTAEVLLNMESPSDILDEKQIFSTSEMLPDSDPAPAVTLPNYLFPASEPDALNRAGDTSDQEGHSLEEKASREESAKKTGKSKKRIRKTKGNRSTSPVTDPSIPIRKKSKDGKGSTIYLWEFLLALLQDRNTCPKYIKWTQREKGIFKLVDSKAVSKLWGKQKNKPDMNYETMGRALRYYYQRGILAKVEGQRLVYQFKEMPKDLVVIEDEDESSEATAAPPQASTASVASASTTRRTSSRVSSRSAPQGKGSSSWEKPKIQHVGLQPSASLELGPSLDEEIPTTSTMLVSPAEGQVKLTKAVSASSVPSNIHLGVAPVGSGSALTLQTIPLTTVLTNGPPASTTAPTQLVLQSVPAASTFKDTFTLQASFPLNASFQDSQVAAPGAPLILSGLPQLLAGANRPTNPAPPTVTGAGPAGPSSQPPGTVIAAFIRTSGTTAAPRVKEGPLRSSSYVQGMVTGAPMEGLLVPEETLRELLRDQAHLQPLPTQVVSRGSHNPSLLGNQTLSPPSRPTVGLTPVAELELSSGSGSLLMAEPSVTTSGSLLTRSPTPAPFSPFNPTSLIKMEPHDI
In test [6] the target is T3, ELK4 (Homo sapiens, UniProt P28324-2 1-405).
T3 sequence: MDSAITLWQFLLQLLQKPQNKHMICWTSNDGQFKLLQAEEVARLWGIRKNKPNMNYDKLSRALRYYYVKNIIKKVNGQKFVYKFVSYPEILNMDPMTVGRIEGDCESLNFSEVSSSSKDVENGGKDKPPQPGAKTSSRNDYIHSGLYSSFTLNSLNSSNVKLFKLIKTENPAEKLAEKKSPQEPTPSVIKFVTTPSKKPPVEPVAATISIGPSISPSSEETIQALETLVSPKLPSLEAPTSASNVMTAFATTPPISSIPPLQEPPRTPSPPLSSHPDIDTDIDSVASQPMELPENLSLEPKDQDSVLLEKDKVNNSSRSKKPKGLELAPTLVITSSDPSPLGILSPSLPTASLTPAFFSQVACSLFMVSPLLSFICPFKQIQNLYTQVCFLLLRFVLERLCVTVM
As to conditions: protein: recombinant; tags: N-terminal GST; dsDNA, one strand shown. In a few lines:
as §1

Test [7] has as its target T4, ETV2 (Homo sapiens, UniProt O00321 1-342).
T4 sequence: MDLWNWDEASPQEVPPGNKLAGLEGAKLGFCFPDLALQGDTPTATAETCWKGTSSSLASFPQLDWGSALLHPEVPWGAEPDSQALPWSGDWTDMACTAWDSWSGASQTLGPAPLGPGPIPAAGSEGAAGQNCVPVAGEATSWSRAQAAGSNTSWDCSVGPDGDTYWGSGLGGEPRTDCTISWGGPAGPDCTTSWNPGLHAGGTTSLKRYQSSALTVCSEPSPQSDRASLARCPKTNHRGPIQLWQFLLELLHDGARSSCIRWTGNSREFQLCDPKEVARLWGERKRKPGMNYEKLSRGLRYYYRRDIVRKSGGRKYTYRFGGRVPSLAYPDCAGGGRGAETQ
As to conditions: protein: recombinant; tags: N-terminal GST; dsDNA, one strand shown. In a few lines:
as §1

Test [8] concerns the target T5, ELF3 (Homo sapiens, UniProt P78545 1-371).
T5 sequence: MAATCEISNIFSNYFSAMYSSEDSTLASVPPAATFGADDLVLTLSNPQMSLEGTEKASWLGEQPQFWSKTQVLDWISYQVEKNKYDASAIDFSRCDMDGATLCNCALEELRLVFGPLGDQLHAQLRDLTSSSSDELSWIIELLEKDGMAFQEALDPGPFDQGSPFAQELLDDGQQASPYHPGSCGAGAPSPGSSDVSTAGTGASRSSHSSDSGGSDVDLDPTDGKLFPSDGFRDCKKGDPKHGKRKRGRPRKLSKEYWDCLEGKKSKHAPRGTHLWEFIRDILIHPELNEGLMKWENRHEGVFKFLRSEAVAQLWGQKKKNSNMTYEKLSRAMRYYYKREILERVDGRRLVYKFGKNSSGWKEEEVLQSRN
As to conditions: protein: recombinant; tags: N-terminal GST; dsDNA, one strand shown. In a few lines: as §1

The target of test [9] is CRX (Homo sapiens, UniProt O43186 1-299). As to conditions: protein: recombinant; tags: N-terminal GST; dsDNA, one strand shown. In a few lines:
as §1

The target in test [10] is ETV1 (Homo sapiens, UniProt P50549 1-477). As to conditions: protein: recombinant; tags: N-terminal GST; dsDNA, one strand shown. In a few lines: as §1
Chain of ETV1 (P50549 whole entry): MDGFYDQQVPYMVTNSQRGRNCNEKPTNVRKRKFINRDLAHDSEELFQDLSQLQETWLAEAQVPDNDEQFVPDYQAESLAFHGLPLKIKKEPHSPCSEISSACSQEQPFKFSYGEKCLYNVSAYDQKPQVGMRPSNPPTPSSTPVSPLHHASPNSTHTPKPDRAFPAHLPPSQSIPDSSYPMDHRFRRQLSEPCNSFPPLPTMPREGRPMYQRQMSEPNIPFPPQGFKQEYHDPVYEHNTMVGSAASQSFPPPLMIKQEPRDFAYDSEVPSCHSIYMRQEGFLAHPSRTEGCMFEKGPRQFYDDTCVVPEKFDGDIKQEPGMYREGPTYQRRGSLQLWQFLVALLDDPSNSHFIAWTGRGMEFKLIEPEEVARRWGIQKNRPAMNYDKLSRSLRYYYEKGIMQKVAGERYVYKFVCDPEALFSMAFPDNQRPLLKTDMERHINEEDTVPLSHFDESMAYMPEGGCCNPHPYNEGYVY
Test [11] addresses T6, ERF (Homo sapiens, UniProt P50548 1-548).
T6 sequence: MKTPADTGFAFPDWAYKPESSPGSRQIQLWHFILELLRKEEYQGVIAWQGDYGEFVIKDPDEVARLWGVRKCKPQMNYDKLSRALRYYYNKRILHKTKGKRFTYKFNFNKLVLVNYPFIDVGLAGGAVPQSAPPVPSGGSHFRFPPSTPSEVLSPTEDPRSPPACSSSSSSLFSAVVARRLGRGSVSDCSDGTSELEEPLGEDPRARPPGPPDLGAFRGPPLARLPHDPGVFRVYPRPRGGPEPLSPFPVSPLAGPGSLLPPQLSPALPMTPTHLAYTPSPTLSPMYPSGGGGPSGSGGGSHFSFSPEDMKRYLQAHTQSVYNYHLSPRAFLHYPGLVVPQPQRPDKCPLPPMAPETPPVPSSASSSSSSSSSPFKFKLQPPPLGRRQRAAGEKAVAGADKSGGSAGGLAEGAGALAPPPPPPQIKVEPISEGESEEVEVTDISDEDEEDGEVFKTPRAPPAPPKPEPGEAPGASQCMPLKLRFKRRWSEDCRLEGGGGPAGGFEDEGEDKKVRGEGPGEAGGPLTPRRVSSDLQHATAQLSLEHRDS
As to conditions: protein: recombinant; tags: N-terminal GST; dsDNA, one strand shown. In a few lines:
as §1

Test [12] has as its target T7, ETV3L (Homo sapiens, UniProt Q6ZN32 1-361).
T7 sequence: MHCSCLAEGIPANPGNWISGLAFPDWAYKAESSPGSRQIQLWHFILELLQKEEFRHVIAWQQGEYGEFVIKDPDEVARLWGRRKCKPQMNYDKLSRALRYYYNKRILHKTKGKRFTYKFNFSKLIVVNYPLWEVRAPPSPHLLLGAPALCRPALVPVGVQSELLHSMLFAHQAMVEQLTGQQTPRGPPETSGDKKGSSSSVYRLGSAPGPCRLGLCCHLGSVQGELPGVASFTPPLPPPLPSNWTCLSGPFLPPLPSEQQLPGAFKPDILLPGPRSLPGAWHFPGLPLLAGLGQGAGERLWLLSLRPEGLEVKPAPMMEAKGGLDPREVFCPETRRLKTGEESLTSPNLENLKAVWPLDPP
As to conditions: protein: recombinant; tags: N-terminal GST; dsDNA, one strand shown. In a few lines:
as §1

The target of test [13] is T8, ETS2 (Homo sapiens, UniProt P15036 1-469).
T8 sequence: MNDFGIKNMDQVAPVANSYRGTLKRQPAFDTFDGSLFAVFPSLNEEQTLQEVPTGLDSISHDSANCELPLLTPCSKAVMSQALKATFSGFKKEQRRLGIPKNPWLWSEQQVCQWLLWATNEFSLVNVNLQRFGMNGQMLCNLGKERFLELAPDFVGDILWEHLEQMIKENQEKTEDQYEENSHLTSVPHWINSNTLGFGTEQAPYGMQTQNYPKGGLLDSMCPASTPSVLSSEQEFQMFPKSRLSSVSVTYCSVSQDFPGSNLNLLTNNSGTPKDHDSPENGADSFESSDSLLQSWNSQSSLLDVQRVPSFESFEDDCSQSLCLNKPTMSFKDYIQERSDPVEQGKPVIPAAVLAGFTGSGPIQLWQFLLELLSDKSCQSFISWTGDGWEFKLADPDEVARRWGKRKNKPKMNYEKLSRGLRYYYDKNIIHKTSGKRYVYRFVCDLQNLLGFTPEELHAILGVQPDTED
As to conditions: protein: recombinant; tags: N-terminal GST; dsDNA, one strand shown. In a few lines:
as §1

Test [14] has as its target T9, SPDEF (Homo sapiens, UniProt O95238 1-335).
T9 sequence: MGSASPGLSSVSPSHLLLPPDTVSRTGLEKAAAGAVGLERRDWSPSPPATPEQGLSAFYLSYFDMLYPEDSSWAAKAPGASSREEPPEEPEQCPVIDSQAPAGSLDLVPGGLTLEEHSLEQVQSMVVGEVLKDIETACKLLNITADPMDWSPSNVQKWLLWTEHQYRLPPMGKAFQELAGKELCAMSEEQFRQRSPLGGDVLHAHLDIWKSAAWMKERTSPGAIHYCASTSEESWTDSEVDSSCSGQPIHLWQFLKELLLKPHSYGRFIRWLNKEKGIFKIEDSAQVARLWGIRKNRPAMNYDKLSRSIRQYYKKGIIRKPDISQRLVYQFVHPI
As to conditions: protein: recombinant; tags: N-terminal GST; dsDNA, one strand shown. In a few lines: as §1

Test [15] concerns the target T10, ETV7 (Homo sapiens, UniProt Q9Y603 1-341).
T10 sequence: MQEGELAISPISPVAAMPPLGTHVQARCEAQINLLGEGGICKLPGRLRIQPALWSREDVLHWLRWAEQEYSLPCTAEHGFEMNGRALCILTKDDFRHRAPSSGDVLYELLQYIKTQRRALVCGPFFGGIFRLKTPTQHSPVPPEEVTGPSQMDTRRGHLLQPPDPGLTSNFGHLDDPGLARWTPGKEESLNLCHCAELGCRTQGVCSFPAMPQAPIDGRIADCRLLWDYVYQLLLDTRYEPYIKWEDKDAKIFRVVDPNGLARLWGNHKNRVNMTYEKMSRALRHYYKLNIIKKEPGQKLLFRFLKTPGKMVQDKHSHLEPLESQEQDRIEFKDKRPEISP
As to conditions: protein: recombinant; tags: N-terminal GST; dsDNA, one strand shown. In a few lines:
as §1

In test [16] the target is T11, ELF5 (Homo sapiens, UniProt Q9UKW6-2 1-255).
T11 sequence: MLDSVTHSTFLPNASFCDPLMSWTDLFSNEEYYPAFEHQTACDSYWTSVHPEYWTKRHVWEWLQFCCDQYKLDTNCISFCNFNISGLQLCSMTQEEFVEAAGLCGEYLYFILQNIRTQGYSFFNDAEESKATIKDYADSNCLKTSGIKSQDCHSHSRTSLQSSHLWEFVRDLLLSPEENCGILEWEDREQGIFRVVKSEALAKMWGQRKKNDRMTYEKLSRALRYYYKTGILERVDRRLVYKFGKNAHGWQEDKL
As to conditions: protein: recombinant; tags: N-terminal GST; dsDNA, one strand shown. In a few lines:
as §1

Test [17] deals with T12, ETV3 (Homo sapiens, UniProt P41162-2 1-143).
T12 sequence: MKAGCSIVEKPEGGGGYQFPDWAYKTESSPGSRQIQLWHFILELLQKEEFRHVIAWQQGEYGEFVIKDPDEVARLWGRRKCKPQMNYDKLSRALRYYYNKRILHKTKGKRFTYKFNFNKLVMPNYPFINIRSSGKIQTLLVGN
As to conditions: protein: recombinant; tags: N-terminal GST; dsDNA, one strand shown. In a few lines:
as §1

Test [18] concerns the target ETV6 (Homo sapiens, UniProt P41212 1-452). As to conditions: protein: recombinant; tags: N-terminal GST; dsDNA, one strand shown. In a few lines: as §1

Chain of ETV6 (P41212 whole entry): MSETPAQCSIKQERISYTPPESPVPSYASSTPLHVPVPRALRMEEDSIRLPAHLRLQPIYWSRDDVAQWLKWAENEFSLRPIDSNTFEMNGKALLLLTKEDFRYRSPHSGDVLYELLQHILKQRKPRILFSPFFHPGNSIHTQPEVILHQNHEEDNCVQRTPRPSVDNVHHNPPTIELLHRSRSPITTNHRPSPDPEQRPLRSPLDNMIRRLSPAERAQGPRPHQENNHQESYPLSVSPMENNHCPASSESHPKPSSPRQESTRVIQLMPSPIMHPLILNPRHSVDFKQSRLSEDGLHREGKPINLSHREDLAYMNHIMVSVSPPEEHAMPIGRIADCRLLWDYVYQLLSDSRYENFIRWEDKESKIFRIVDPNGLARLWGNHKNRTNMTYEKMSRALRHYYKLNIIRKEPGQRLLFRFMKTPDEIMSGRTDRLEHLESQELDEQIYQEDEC
Chain of CRX (O43186 whole entry): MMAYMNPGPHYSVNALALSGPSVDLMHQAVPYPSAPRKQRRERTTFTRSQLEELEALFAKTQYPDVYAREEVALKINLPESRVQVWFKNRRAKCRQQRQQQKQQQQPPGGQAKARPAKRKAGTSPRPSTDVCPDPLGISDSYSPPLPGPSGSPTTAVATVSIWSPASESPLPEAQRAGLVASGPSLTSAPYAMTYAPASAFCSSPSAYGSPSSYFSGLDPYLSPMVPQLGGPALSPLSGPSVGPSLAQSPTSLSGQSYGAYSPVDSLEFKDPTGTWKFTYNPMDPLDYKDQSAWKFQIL
Chain of ETV5 (P41161 whole entry): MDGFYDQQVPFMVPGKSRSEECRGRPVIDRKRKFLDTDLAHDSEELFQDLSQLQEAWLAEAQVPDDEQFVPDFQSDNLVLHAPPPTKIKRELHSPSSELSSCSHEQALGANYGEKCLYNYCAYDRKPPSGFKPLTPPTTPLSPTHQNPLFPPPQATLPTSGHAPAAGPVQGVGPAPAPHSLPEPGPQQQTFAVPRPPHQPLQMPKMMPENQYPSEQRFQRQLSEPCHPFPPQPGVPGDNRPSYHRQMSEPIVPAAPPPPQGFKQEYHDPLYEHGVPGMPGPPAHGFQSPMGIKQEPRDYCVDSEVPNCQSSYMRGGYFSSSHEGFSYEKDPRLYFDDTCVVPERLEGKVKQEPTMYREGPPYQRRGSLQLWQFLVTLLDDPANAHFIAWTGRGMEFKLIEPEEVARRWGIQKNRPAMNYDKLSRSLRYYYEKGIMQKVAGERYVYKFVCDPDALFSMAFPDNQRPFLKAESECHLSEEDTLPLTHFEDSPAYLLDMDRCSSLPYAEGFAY

Turning to TTTCGG, the binding signal was 1.15 fold enrichment (6-mer frequency, TF over GST control) in test [1]; 1.13 fold enrichment (6-mer frequency, TF over GST control) in test [2]; 1.39 fold enrichment (6-mer frequency, TF over GST control) in test [3]; 1.05 fold enrichment (6-mer frequency, TF over GST control) in [4]; 1.21 fold enrichment (6-mer frequency, TF over GST control) in test [5]; 1.14 fold enrichment (6-mer frequency, TF over GST control) in [6]. The binding signal is 1.16 fold enrichment (6-mer frequency, TF over GST control) in test [7]; 1.22 fold enrichment (6-mer frequency, TF over GST control) in [8]; 1.25 fold enrichment (6-mer frequency, TF over GST control) in test [9]; 1.31 fold enrichment (6-mer frequency, TF over GST control) in test [10]; 1.17 fold enrichment (6-mer frequency, TF over GST control) in [11]; 1.22 fold enrichment (6-mer frequency, TF over GST control) in [12]. Besides, the binding signal in [13] was 1.24 fold enrichment (6-mer frequency, TF over GST control); in test [14] it was 1.21 fold enrichment (6-mer frequency, TF over GST control); in test [15], 1.28 fold enrichment (6-mer frequency, TF over GST control); in [16], 1.21 fold enrichment (6-mer frequency, TF over GST control); in test [17] it was 1.16 fold enrichment (6-mer frequency, TF over GST control); in [18] it was 1.19 fold enrichment (6-mer frequency, TF over GST control).
